Cycloheximide cs: affects cycloheximide protein synthesis inhibition readout, counter-screen | cell reporter, cycloheximide protein synthesis inhibition counterscreen | max response, % | hit rate 12% among 300,000 | AID 2314; in the data active = max response mostly above about 13%, no sharp cut-off; inactive = mostly below about 14%; also: read at 38.3 µM for the half of the compounds with a filed dose; 0% is about no effect
VACV Venus inh: vaccinia inhibition (Venus reporter). Vaccinia virus Venus reporter expression, fluorescence. Potency, µM (series often up to 36.5 µM), without a hit: at the top dose activity change, negative = inhibition, usual class: inhibitors. hit rate 0.46% among 330,000; calls by dose curve; tested in A549 cells; also: potency is read from the fitted curve at half-maximal effect; % is scaled to controls: 0 for no effect and ±100 for the full control effect; nearly all actives have a fitted effect of over 30% in size
Shiga inhibitor: blocks Shiga toxin action in Vero cells; AID 2315; hit rate 9.2% among 290,000; inhibition, % at 38.7 µM; Vero cells, Shiga toxin protein synthesis inhibition reporter; in the data active = inhibition mostly above about 28%, no sharp cut-off; inactive = mostly below about 43%; also: 0% is about no effect
Marburg entry inh: Marburg virus entry inhibition. Marburg virus pseudotyped entry inhibition, cell reporter. Potency, µM (highest dose often 37.8 µM), for the others: at the top dose activity change, negative = inhibition, hits mostly inhibitors. hit rate 1.8% among 300,000. AID 540276; calls by dose curve; tested in HEK293 cells; also: potency is read from the fitted curve at half-maximal effect; % is scaled to controls: 0 for no effect and ±100 for the full control effect
LASV entry inh: blocks Lassa virus binding to or entry into cells; Lassa virus pseudotype entry inhibition, cell reporter; Potency, µM (series often up to 37.9 µM), for inactives: at the top dose activity change, negative = inhibition, actives largely listed as inhibitors; hit rate 1.2% among 300,000; calls by dose curve; tested in HEK293 cells; also: potency is read from the fitted curve at half-maximal effect; % is scaled to controls: 0 for no effect and ±100 for the full control effect; nearly all actives have a fitted effect of over 50% in size
VACV mCherry inh: inhibitors of vaccinia virus infection (mCherry reporter signal); hit rate 0.63% among 310,000; Vaccinia virus mCherry reporter infection, fluorescence; Potency, µM (top dose mostly 36.5 µM), for inactives: top-dose activity change, negative = inhibition, most hits filed as inhibitors; calls by dose curve; tested in A549 cells; also: potency is read from the fitted curve at half-maximal effect; % is scaled to controls: 0 for no effect and ±100 for the full control effect; nearly all actives have a fitted effect of over 35% in size
Starred values were filed as active, the others as inactive; i = inactive; ? = inconclusive; · = not tested or not shown; [ ] = dose if it differs, or a comment. Many of the other results were omitted from the sample, so hits are more common in it than they were.

SMILES | Cycloheximide cs | VACV Venus inh | Shiga inhibitor | Marburg entry inh | LASV entry inh | VACV mCherry inh
Cn1cccc1-c1cc(C(=O)N/N=C/c2cccc(O)c2)[nH]n1 | 29.7* | 2.5% | 55.9* | 8.9%[46.1 µM] | ? | 7.8%
O=C(Nc1ncc(Cc2cccc([N+](=O)[O-])c2)s1)c1ccco1 | 29.5* | ? | 101.7* | · | · | i
C[C@@H](c1ccccc1)N1C(=O)[C@@H]2[C@H]3[C@H](O)[C@H](O)CC(=NOC[C@@H](O)COCc4ccco4)[C@H]3CC[C@H]2C1=O | · | · | · | 1.0%[14.2 µM] | · | ·
Cc1c(Cl)cccc1NC(=O)CSC(C)c1nc2ccccc2c(=O)[nH]1 (stereo not given) | -3.2 | -10.6% | -3.8 | -8.4% | -0.3% | -12.0%
CCOc1cc(-c2nc(-c3ccccc3OC)no2)cc(OCC)c1OCC | -4.0 | 1.9% | -10.3 | ? | ? | ·
CCCc1nn(C)c2c1[C@@H](c1cccnc1)C(C#N)=C(N)O2 | · | · | · | -3.8% | · | ·
Cn1cc(/C=N/NC(=O)c2ccccc2O)c2ccccc21 | 24.7* | · | 53.1 | · | · | ·
CC(=O)NNc1ncnc2c1cnn2-c1ccc(C)c(C)c1 | 56.2* | 0.8% | 64.7* | 26.7%[46.1 µM] | -0.2% | i
Oc1nc(Nc2cccc(Cl)c2)sc1/C=C1\C=Nc2ccccc21 | -2.1 | ? | -5.2 | ? | ? | ?
COc1cc(-c2noc(-c3cccc(Cl)c3)n2)cc(OC)c1OC | -0.5 | · | -8.6 | 15.2% | 12.8% | ·
CCn1nnc(NC(=O)c2cccnc2Cl)n1 | -1.8 | 0.4% | -8.4 | 13.6%[46.1 µM] | 15.2% | -15.0%
O=C1CCCC2=C1C(c1ccncc1)c1c(nc(SCc3ccccc3Cl)[nH]c1=O)N2 (stereo not given) | 6.0 | -26.1% | -2.0 | 10µM* | ? | ·
CSCC[C@H](NC(=O)[C@H](CC(C)C)NC(=O)CNC(=O)[C@H](Cc1ccc(O)cc1)NC(=O)[C@H](Cc1ccccc1)NC(=O)[C@H](CCCCN)NC(=O)[C@H](CC(N)=O)NC(=O)[C@@H]1CCCN1C(=O)[C@H](CC(=O)O)NC(=O)[C@H](C)NC(=O)[C@@H]1CCC(=O)N1)C(N)=O | 11.0 | · | -8.5 | · | · | ·
CC1CCN(c2oc(-c3cccc4ccccc34)nc2C#N)CC1 | 1.4 | -2.8% | 8.7 | 8.6% | ? | -14.6%
CCCN1CNc2c(c(=O)[nH]c(=S)n2CCc2cccc(OC)c2)C1 | · | -12.9% | · | · | · | -10.9%
O=C(O)/C=C\C(=O)Nc1ccccc1C(=O)NC1CCCCC1 | 42.4* | -15.4% | 64.7* | ? | 14.7% | i
O=C1/C(=C/c2ccncc2)CCc2ccccc21 | 34.3* | · | 55.6* | · | · | ·
Nc1c(CNCc2nnn(Cc3ccccc3)c2N)nnn1Cc1ccccc1 | · | -11.9% | · | · | · | i
C#CCCCO/N=C1\C[C@@H](O)[C@@H](O)[C@@H]2[C@@H]3C(=O)N(Cc4ccccc4)C(=O)[C@@H]3CC[C@H]12 | · | · | · | 11.0%[14.2 µM] | · | ·
CCOC(=O)NC(c1ccc(C(C)C)cc1)C(Cl)(Cl)Cl (stereo not given) | -3.5 | -3.5% | 1.3 | -60.1% | ? | -11.0%
Cc1ccc(CNC(=O)CSc2nc3ccccc3[nH]2)cc1 | 14.6* | · | 13.8 | · | · | ·
O=C1CCCC2=C1C1O[C@](c3ccsc3)(Cc3c1ccc1ccccc31)O2 | 14.7* | · | i | · | · | ·
COc1cc(/C=C(/C)[N+](=O)[O-])ccc1OCc1ccccc1Cl | -6.5 | 11.2µM* | 28.1 | 6.51µM* | ? | ?
CCOC(=O)c1ccc2[nH]c3c(c2c1)CCCC3 | 51.0* | · | 86.8* | · | · | ·
CN(C)CCNC(=S)Nc1ccccc1Cl | -5.4 | -0.8% | -5.4 | -12.7% | 19.1% | -3.8%
SMILES | Cycloheximide cs | VACV Venus inh | Shiga inhibitor | Marburg entry inh | LASV entry inh | VACV mCherry inh
O=C1C(=O)N(C2CCN(S(=O)(=O)c3ccc(F)cc3)CC2)CCN1Cc1ccccc1 | · | -6.9% | · | · | -0.3%[46.1 µM] | -7.3%
CC(C)C[C@H](N)c1nnc(S(=O)(=O)Cc2cccc(F)c2)o1 | 31.9* | -1.2% | 28.8 | ? | 2.8% | -7.7%
COc1ccc2c3c(c(=O)oc2c1)[C@H]1O[C@](c2ccsc2)(Cc2ccccc21)O3 | · | · | · | -19.8%[14.2 µM] | · | ·
CCCCn1c(C)cc2c(c1=O)[C@H]1O[C@](CCCC)(Cc3cc(OC)c(OC)cc31)O2 | -1.1 | · | i | · | · | ·
Cc1cccc(-c2cc(N)n(-c3ccccc3)n2)c1 | 44.9* | -29.1% | 65.4* | ? | ? | ?
Cc1ccccc1-c1cc(=O)c2c(O)cccc2o1 | 22.5* | -14.5% | 28.4* | · | · | -6.5%
Cc1ccc(S(=O)(=O)N/N=C/c2ccccc2O)cc1[N+](=O)[O-] | 38.7* | 7.5% | 69.0* | -11.3% | ? | i
CC(C)c1nnc(NC(=O)CSc2nc3ccccc3[nH]2)s1 | 8.3 | 2.0% | 9.0 | 13.8%[46.1 µM] | ? | i
COc1ccc(OC)c(NC(=O)CSc2nncc3ccc(OC)c(OC)c23)c1 | -1.8 | -2.4% | -4.3 | ? | 11.9% | -13.1%
COc1cc(/C=N/NC(=O)CN2CCCCC2)ccc1OCc1ccc(Br)cc1 | 12.4* | -11.4% | -1.8 | ? | ? | -8.6%
CSc1nsc(SC)c1C(=O)Nc1ccc(C(C)(C)C)cc1 | 9.8 | -14.8% | 53.2* | 11.2µM* | 8.5%[46.1 µM] | i
OCCN1CCN(Cc2ccc3c(c2)CN(Cc2cccn2-c2ccccn2)CCO3)CC1 | · | -13.4% | · | · | · | -10.4%
O=C(NNC1=Nc2cccc3cccc1c23)c1ccccc1Br | 0.5 | -7.7% | -3.5 | ? | -2.7% | ?
Cc1ccc(C)c(NC(=O)CN(C)S(=O)(=O)c2cccc3cccnc23)c1 | -2.1 | -7.5% | -10.4 | -7.8%[46.1 µM] | · | -15.4%
CN(C)CCNC(=S)Nc1ccc(Cl)cc1Cl | 23.0* | -13.3% | 30.4 | ? | 10.3% | i
COc1cccc(C(=O)NCC2Cc3cccc(-c4nc(C)cnc4C)c3O2)c1OC (stereo not given) | · | 50.3% | · | · | · | 26.1%
Clc1cccc(-c2cc3nc4c(c(NCc5ccco5)n3n2)CCCC4)c1 | 47.0* | ? | 131.2* | -27.5% | -2.7% | -29.1%
Cc1[nH]c2ccccc2c1/C=N/NC(=O)c1cccc([N+](=O)[O-])c1 | 4.7 | -16.1% | 1.9 | 7.8%[46.1 µM] | 1.5% | -20.6%
Cn1cc(C(=O)Nc2cccc(F)c2)cn1 | 3.3 | -8.4% | -11.3 | -1.3% | 19.3% | ·
COc1ccc(COc2ccc3ccc(=O)oc3c2)cc1 | 69.0* | · | 70.2* | · | · | ·
COc1ccc(/C=N\NC(=O)c2sccc2C)cc1Cn1nc(C)cc1C | 42.3* | · | 104.5* | · | · | ·
O=c1oc(-c2ccc(C(F)(F)F)cc2)nn1Cc1cc(Cl)ccc1O | -1.0 | · | -4.4 | · | · | ·
COc1cccc(C(=O)NNC(=O)c2ccccc2)c1 | 43.5* | · | 69.2* | · | · | ·
CCc1cccc2cc(C(O)CNC(C)(C)C)oc12 (stereo not given) | -1.5 | · | -5.8 | · | · | ·

From PubChem BioAssay
